Experimental findings from PMC7862700, “An all-to-all approach to the identification of sequence-specific readers for epigenetic DNA modifications on cytosine” are described below.

Holding throughout (test): DAPPL (digital affinity profiling via proximity ligation, sequencing); 10 mM Tris-HCl pH 7.5, 50 mM NaCl, 1 mM DTT, 4% glycerol, room temperature, 30 min; GST-TFs on glutathione beads, 16-mer random dsDNA library, 0.1% formaldehyde crosslink after washing; high values mean tight binding
Holding throughout (details): protein: recombinant; tags: N-terminal GST; dsDNA, one strand shown

Assay [1] concerns the target T1, FEV (Homo sapiens, UniProt Q99581 1-238).
T1 sequence: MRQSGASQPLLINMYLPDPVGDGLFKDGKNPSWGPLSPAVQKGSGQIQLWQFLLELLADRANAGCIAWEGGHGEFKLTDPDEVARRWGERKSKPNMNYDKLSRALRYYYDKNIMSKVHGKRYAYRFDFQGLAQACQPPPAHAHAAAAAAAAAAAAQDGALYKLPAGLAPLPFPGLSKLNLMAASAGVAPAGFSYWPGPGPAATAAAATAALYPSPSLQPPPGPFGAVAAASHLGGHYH
The method in brief:
(§1)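 Beads coated with glutathione captured GST-fused human transcription factors that had been expressed in yeast, and the factors were then given DNA barcodes and pooled with a tag-only sample. The pools were incubated with 200 nmole of a random double-stranded 16-mer DNA library in Tris/NaCl/DTT/glycerol buffer for 30 min at room temperature, washed, crosslinked with 0.1% formaldehyde and proximity-ligated with BsaI/T4 ligase at 37 °C for 1 h. PCR amplification and Illumina NextSeq500 sequencing came last. Binding signal is each hexamer's read frequency for a factor divided by its frequency for the tag-only sample.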

Assay [2] deals with ETV5 (Homo sapiens, UniProt P41161 1-510). The method in brief:
as §1

In assay [3] the target is T2, SPIC (Homo sapiens, UniProt Q8N5J4 1-248).
T2 sequence: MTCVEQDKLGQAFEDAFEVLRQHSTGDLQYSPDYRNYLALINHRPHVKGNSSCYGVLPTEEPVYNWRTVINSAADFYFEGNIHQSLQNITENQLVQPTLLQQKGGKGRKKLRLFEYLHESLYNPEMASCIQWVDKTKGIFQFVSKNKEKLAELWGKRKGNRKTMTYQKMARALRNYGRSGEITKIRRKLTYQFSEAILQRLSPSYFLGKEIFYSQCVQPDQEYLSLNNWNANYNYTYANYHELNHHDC
Summed up:
as §1

Assay [4] concerns the target ELF4 (Homo sapiens, UniProt Q99607 1-663). Summed up: as §1
Assay [5] concerns the target T3, ELK4 (Homo sapiens, UniProt P28324-2 1-405).
T3 sequence: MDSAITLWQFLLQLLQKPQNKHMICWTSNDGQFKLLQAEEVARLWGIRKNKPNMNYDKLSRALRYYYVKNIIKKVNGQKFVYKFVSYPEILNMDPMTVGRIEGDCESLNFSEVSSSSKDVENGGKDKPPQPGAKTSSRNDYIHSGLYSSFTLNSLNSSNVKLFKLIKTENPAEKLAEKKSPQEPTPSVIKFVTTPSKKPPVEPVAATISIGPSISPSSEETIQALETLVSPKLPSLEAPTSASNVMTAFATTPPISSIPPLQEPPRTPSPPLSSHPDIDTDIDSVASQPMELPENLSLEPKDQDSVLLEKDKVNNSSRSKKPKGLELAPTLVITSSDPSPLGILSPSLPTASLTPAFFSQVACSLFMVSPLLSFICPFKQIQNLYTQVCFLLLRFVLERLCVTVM
Summed up:
as §1

In assay [6] the target is T4, ETV2 (Homo sapiens, UniProt O00321 1-342).
T4 sequence: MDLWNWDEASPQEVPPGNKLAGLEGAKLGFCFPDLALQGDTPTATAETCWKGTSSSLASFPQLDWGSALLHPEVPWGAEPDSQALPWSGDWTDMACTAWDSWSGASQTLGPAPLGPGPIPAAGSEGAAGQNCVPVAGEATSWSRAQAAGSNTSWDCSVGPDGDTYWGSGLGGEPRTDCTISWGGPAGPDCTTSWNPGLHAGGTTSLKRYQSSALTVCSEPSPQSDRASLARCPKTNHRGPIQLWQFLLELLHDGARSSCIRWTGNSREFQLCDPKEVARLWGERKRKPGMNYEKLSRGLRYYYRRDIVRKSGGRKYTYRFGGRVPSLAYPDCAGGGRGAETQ
Summed up: as §1

Assay [7] deals with T5, ELF3 (Homo sapiens, UniProt P78545 1-371).
T5 sequence: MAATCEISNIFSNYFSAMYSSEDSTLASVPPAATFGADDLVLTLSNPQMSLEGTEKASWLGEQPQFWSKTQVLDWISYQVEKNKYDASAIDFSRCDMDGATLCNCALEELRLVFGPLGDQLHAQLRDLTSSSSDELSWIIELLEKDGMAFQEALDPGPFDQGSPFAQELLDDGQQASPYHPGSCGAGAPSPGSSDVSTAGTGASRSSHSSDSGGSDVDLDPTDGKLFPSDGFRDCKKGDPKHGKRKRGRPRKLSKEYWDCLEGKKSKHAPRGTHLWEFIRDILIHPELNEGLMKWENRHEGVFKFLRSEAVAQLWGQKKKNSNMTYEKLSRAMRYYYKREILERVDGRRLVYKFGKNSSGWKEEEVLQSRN
The method in brief:
as §1

The target in assay [8] is ETV1 (Homo sapiens, UniProt P50549 1-477). The method in brief:
as §1

Chain of ETV5 (P41161 whole entry): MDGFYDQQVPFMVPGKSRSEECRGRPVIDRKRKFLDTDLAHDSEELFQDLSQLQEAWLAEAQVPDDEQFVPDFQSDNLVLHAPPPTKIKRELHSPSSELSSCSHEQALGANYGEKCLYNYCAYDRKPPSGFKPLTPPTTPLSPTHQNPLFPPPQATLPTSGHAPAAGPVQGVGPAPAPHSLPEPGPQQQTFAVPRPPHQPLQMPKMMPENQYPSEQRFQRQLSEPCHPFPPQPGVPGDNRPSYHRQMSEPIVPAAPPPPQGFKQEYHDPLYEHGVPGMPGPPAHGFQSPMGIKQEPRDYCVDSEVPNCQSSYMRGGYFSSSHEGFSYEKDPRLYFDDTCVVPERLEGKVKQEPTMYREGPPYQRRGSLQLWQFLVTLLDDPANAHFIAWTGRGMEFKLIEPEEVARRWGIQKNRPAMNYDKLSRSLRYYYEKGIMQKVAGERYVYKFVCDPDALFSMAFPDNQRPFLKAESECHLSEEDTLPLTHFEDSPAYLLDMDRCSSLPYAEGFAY
Chain of ELF4 (Q99607 whole entry): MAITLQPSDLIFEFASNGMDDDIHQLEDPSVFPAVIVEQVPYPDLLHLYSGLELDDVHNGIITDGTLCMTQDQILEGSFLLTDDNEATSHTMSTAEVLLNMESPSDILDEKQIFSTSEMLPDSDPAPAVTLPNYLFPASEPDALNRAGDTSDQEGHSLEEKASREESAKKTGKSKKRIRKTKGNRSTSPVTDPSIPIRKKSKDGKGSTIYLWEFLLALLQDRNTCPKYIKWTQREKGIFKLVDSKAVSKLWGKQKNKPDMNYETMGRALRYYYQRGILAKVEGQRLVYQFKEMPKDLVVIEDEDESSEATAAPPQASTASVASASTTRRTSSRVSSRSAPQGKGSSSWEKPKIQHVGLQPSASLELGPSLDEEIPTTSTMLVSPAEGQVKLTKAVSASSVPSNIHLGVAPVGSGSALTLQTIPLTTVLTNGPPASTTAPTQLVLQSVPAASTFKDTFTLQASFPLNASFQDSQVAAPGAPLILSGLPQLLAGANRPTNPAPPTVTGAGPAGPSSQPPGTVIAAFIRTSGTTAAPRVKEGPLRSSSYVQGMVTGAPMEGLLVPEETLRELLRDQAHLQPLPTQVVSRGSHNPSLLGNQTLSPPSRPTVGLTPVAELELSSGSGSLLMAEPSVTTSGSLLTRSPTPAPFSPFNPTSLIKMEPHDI
Chain of ETV1 (P50549 whole entry): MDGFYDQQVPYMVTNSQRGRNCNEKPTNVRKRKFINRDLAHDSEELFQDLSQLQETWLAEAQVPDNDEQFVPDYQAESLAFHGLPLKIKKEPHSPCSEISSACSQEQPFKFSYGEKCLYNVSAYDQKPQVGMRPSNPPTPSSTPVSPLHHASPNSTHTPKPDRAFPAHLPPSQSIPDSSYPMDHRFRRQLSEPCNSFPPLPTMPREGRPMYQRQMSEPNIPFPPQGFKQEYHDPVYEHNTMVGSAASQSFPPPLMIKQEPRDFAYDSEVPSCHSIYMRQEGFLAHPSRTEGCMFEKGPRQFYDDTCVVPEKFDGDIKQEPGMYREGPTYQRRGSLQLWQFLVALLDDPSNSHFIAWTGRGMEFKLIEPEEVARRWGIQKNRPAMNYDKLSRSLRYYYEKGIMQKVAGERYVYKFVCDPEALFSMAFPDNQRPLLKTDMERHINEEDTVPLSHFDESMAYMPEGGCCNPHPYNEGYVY

As for CGCCAA, the binding signal in assay [1] was 1.05 fold enrichment (6-mer frequency, TF over GST control); in assay [2], 1.02 fold enrichment (6-mer frequency, TF over GST control); in assay [3], 1.11 fold enrichment (6-mer frequency, TF over GST control); in assay [4], 1.09 fold enrichment (6-mer frequency, TF over GST control); in assay [5] it was 1.04 fold enrichment (6-mer frequency, TF over GST control); in assay [6], 1.03 fold enrichment (6-mer frequency, TF over GST control). Moreover, the binding signal in assay [7] is 1.12 fold enrichment (6-mer frequency, TF over GST control).

As for CGTCCG, the binding signal in assay [1] was 1.48 fold enrichment (6-mer frequency, TF over GST control); in assay [2], 1.23 fold enrichment (6-mer frequency, TF over GST control); in assay [3] it was 1.37 fold enrichment (6-mer frequency, TF over GST control); in assay [4], 1.26 fold enrichment (6-mer frequency, TF over GST control); in assay [5], 1.17 fold enrichment (6-mer frequency, TF over GST control); in assay [6], 1.16 fold enrichment (6-mer frequency, TF over GST control). For the same sequence, the binding signal in assay [7] is 1.26 fold enrichment (6-mer frequency, TF over GST control); in assay [8] it was 1.38 fold enrichment (6-mer frequency, TF over GST control).

Regarding TGGCAG, the binding signal in assay [1] is 1.18 fold enrichment (6-mer frequency, TF over GST control); in assay [2], 1.07 fold enrichment (6-mer frequency, TF over GST control); in assay [3], 1.05 fold enrichment (6-mer frequency, TF over GST control); in assay [4], 1.02 fold enrichment (6-mer frequency, TF over GST control); in assay [5], 1.01 fold enrichment (6-mer frequency, TF over GST control); in assay [6] it was 1.29 fold enrichment (6-mer frequency, TF over GST control). The binding signal in assay [7] is 1.02 fold enrichment (6-mer frequency, TF over GST control); in assay [8], 1.05 fold enrichment (6-mer frequency, TF over GST control).

For ATGTAG, the binding signal in assay [1] was 1.02 fold enrichment (6-mer frequency, TF over GST control); in assay [2], 1.08 fold enrichment (6-mer frequency, TF over GST control); in assay [3], 1.09 fold enrichment (6-mer frequency, TF over GST control); in assay [4] it was 1.1 fold enrichment (6-mer frequency, TF over GST control); in assay [5], 1.15 fold enrichment (6-mer frequency, TF over GST control); in assay [6], 1.03 fold enrichment (6-mer frequency, TF over GST control). Also, the binding signal in assay [7] was 1.06 fold enrichment (6-mer frequency, TF over GST control).

Take ACACCA: the binding signal was 1.03 fold enrichment (6-mer frequency, TF over GST control) in assay [1]; 1.04 fold enrichment (6-mer frequency, TF over GST control) in assay [2]; 1.13 fold enrichment (6-mer frequency, TF over GST control) in assay [3]; 1.02 fold enrichment (6-mer frequency, TF over GST control) in assay [4]; 1.08 fold enrichment (6-mer frequency, TF over GST control) in assay [5]; 1.05 fold enrichment (6-mer frequency, TF over GST control) in assay [6]. For the same sequence, the binding signal in assay [7] was 1.01 fold enrichment (6-mer frequency, TF over GST control).

Consider GAAGCG, for which the binding signal in assay [1] was 1.37 fold enrichment (6-mer frequency, TF over GST control); in assay [2], 1.33 fold enrichment (6-mer frequency, TF over GST control); in assay [3], 1.27 fold enrichment (6-mer frequency, TF over GST control); in assay [4], 1.2 fold enrichment (6-mer frequency, TF over GST control); in assay [5] it was 1.2 fold enrichment (6-mer frequency, TF over GST control); in assay [6], 1.19 fold enrichment (6-mer frequency, TF over GST control). Moreover, the binding signal in assay [7] is 1.22 fold enrichment (6-mer frequency, TF over GST control); in assay [8], 1.38 fold enrichment (6-mer frequency, TF over GST control).

With GACTAC, the binding signal in assay [1] is 1.08 fold enrichment (6-mer frequency, TF over GST control); in assay [2], 1.15 fold enrichment (6-mer frequency, TF over GST control); in assay [3], 1.13 fold enrichment (6-mer frequency, TF over GST control); in assay [4], 1.11 fold enrichment (6-mer frequency, TF over GST control); in assay [5] it was 1.18 fold enrichment (6-mer frequency, TF over GST control); in assay [6], 1.22 fold enrichment (6-mer frequency, TF over GST control). Also, the binding signal was 1.2 fold enrichment (6-mer frequency, TF over GST control) in assay [7] and 1.17 fold enrichment (6-mer frequency, TF over GST control) in assay [8].

With ATATGT, the binding signal in assay [1] is 1.11 fold enrichment (6-mer frequency, TF over GST control); in assay [2], 1.1 fold enrichment (6-mer frequency, TF over GST control); in assay [3] it was 1.18 fold enrichment (6-mer frequency, TF over GST control); in assay [4], 1.14 fold enrichment (6-mer frequency, TF over GST control); in assay [5] it was 1.21 fold enrichment (6-mer frequency, TF over GST control); in assay [6], 1.04 fold enrichment (6-mer frequency, TF over GST control). In addition, the binding signal in assay [7] was 1.14 fold enrichment (6-mer frequency, TF over GST control); in assay [8], 1.12 fold enrichment (6-mer frequency, TF over GST control).
